This is an account of results in PubChem BioAssay (NCI).

The nature of experiment [1]: NCI Yeast Anticancer Drug Screen. Data for the rad50 strain (AID 155).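 Also: 0% = growth of vehicle-only cultures of the same strain.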 As to conditions: S. cerevisiae rad50 strain growth inhibition; at 50.0 µM; hits give high values. Put shortly:
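Vehicle-treated cultures provide the reference for the growth inhibition reported for compound-exposed, repair-deficient yeast.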

Experiment [2] is described as follows: NCI Yeast Anticancer Drug Screen. Data for the mec2-1 strain (AID 157). As to conditions: S. cerevisiae mec2-1 strain, at 50.0 µM, hits give high values. A digest of the protocol: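 Compounds were applied to mec2-1 yeast cells. Their growth was then compared with that of vehicle-treated cultures to give growth inhibition.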
Experiment [3] is described as follows: NCI Yeast Anticancer Drug Screen. Data for the sgs1 mgt1 strain (AID 161).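 Also: 0% = growth of cultures given vehicle only.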 The settings on record: S. cerevisiae sgs1 mgt1 strain, at 50.0 µM, hits give high values. Put shortly: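 Percent growth inhibition was derived by comparing compound-exposed mutant yeast with vehicle-exposed cultures. The strain carries alterations in DNA damage repair.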
Experiment [4] is described as follows: NCI Yeast Anticancer Drug Screen. Data for the cln2 rad14 strain (AID 165).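 Also: 0% = growth equal to vehicle treated cultures.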 As to conditions: S. cerevisiae cln2 rad14 strain, at 50.0 µM, hits give high values. Put shortly:
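Strain: cln2 rad14 yeast, altered in cell cycle control and DNA damage repair. Read-out: growth inhibition vs vehicle.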

A short description of experiment [5]: NCI Yeast Anticancer Drug Screen. Data for the bub3 strain (AID 167). The settings on record: S. cerevisiae bub3 mutant strain, at 50.0 µM, hits give high values. A digest of the protocol: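 Mutant yeast screening strain plus compound; vehicle-treated cultures serve as the 0% inhibition reference.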
Experiment [6] is described as follows: NCI Yeast Anticancer Drug Screen. Data for the mlh1 rad18 strain (AID 175). As to conditions: S. cerevisiae mlh1 rad18 strain growth inhibition; at 50.0 µM; hits give high values. A digest of the protocol:
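A repair-deficient yeast strain is exposed to test compound, and growth is scored relative to vehicle-treated controls.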

Compounds without any hit were thinned out: in the full panel of roughly 79,000, 15% have a hit. A number with no mark means an inactive call. The source made the active and inactive calls. Rule as the data show it: active = growth inhibition above about 70%; inactive = the rest.

Turning to `CCOP(=O)(c1ccccc1)C(C)C` (stereo unspecified), the growth inhibition in experiment [1] was -7.85%; in experiment [2], -0.5%; in experiment [3] it was -1.7%; in experiment [4], -40%; in experiment [5] it was -0.65%; in experiment [6] it was -0.2%.
Turning to `c1ccc(-n2cccc2)cc1`, the growth inhibition is 7.4% in experiment [1]; 7.05% in experiment [2]; 9.25% in experiment [3]; -30% in experiment [4]; -3.7% in experiment [5]; -11.6% in experiment [6].
Consider `CC12CCC3C(CC=C4CC(O)CCC43C)C1CCC(=O)N2` (stereo unspecified), for which the growth inhibition in experiment [1] was 5.2%; in experiment [2], -3.55%; in experiment [3], -10.2%; in experiment [4], 7.95%; in experiment [5], -10.2%; in experiment [6], -1%.
Regarding `CC1(C)CC[C@]2(C(=O)O)CC[C@]3(C)C(=CC[C@@H]4[C@@]5(C)CC[C@H](OC6OC(C(=O)O)C(O)C(O)C6O)C(C)(C)[C@@H]5CC[C@]43C)[C@@H]2C1` (stereo partly specified), the growth inhibition in experiment [1] is 90.8% (active); in experiment [2], 91% (active); in experiment [3], 91.7% (active); in experiment [4] it was 92.5% (active); in experiment [5], 91.3% (active); in experiment [6], 88.7% (active).
For `CCOC(=O)c1ccc(NC(C)=O)cc1`, the growth inhibition in experiment [1] was 18%; in experiment [2], 9.2%; in experiment [3] it was 9.3%; in experiment [4], -5.45%; in experiment [5], -4.45%; in experiment [6], 12.1%.
Consider `CC(C)C1=CC23CCC4C(C)(C(=O)O)CCCC4(C)C2CC1C1C(=O)N(c2ccccc2)C(=O)C13` (stereo unspecified), for which the growth inhibition was -7.45% in experiment [1]; -3.9% in experiment [2]; 1.55% in experiment [3]; 0.7% in experiment [4]; -40% in experiment [5]; 8.65% in experiment [6].
`CN(C)CCNC(=O)c1cccc(C(C)(C)C)c1[N+](=O)[O-]`: the growth inhibition in experiment [1] was -11.2%; in experiment [2] it was -30.1%; in experiment [3], -18.9%; in experiment [4] it was 0.35%; in experiment [5], -19.1%; in experiment [6], -20%.
As to `CN1C2CCC1/C(=C/c1cccc3c1OCO3)C(=O)/C2=C\c1cccc2c1OCO2`, the growth inhibition in experiment [1] is 27.8%; in experiment [2], 19.8%; in experiment [3] it was 20.4%; in experiment [4], -52%; in experiment [5], 32.3%; in experiment [6] it was 27.1%.
As to `CN(CCO)c1nc2c(c(=O)[nH]1)CCC2`, the growth inhibition in experiment [1] was -3.55%; in experiment [2] it was -21.8%; in experiment [3] it was -43%; in experiment [4], -5.25%; in experiment [5] it was -19.4%; in experiment [6], -21.8%.
As to `Oc1ccccc1-c1cc(-c2ccccc2)nc(NCCCCCCNc2nc(-c3ccccc3)cc(-c3ccccc3O)n2)n1`, the growth inhibition was 9.85% in experiment [1]; 3.9% in experiment [2]; -12.1% in experiment [3]; -24.2% in experiment [4]; -6.4% in experiment [5]; 11.2% in experiment [6].
Consider `CC1CC(=O)N2CCCNC2=C1C#N` (stereo unspecified), for which the growth inhibition in experiment [1] was -0.55%; in experiment [2] it was 4.6%; in experiment [3], 12.8%; in experiment [4], 19.2%; in experiment [5] it was 3.75%; in experiment [6], 26.1%.
`O=C1C=C(Nc2ccccc2)c2ccc(S(=O)(=O)O)cc2C1=O`: the growth inhibition is 0.4% in experiment [1]; -6.9% in experiment [2]; 10.1% in experiment [3]; -0.8% in experiment [4]; -29.1% in experiment [5]; -6.55% in experiment [6].
Turning to `O=C(O)CCCCCNCC(CNCCCCCC(=O)O)(C(=O)O)C(=O)O`, the growth inhibition was 7.7% in experiment [1]; -2.8% in experiment [2]; -2.7% in experiment [3]; -8.5% in experiment [4]; -1.05% in experiment [5]; 5.2% in experiment [6].
Consider `N/N=C(/Cc1nc2ccc(C(=O)c3ccccc3)cc2[nH]c1=O)C(=O)Nc1ccc([N+](=O)[O-])cc1[N+](=O)[O-]`, for which the growth inhibition was 23.4% in experiment [1]; 13.2% in experiment [2]; -3.6% in experiment [3]; -47.8% in experiment [4]; 5.2% in experiment [5]; 15.6% in experiment [6].
For `Cc1cc(C(=O)O)c2cc(Br)ccc2n1`, the growth inhibition in experiment [1] was 4.2%; in experiment [2], 12.3%; in experiment [3] it was 15.2%; in experiment [4], 17.3%; in experiment [5] it was 11.2%; in experiment [6], -4.5%.
For `CC(=O)C(N=NC1CCC(S(=O)(=O)NB2N=CS2)CC1)C(=O)Nc1ccccc1C` (stereo unspecified), the growth inhibition in experiment [1] was -32.2%; in experiment [2], -1.05%; in experiment [3], -5.9%; in experiment [4], 16.5%; in experiment [5], 9.35%; in experiment [6], 15.4%.
`CCOC(=O)C1=C2c3ccc4cc(OC)ccc4c3CCC2(C)C(=O)C1` (stereo unspecified): the growth inhibition in experiment [1] is -19.1%; in experiment [2], 15.5%; in experiment [3], -2.55%; in experiment [4], -21.1%; in experiment [5], -11.2%; in experiment [6] it was -21.1%.
On to `COc1cc(OC)c(C(C)=O)cc1OC`, for which the growth inhibition in experiment [1] is -9.2%; in experiment [2] it was -13.9%; in experiment [3], -3.15%; in experiment [4], -2.8%; in experiment [5], 6.3%; in experiment [6], 6.7%.
For the compound `O=C(CBr)c1c2c(cc3c1CCCC3)CCCC2`, the growth inhibition is 1.75% in experiment [1]; -1.35% in experiment [2]; -2.05% in experiment [3]; -4.9% in experiment [4]; 33% in experiment [5]; -16.6% in experiment [6].
As to `COc1ccccc1/C(=N\OCCC(=O)O)c1cccs1`, the growth inhibition was 2.15% in experiment [1]; -0.95% in experiment [2]; 5.95% in experiment [3]; 0.65% in experiment [4]; -1.25% in experiment [5]; -51.1% in experiment [6].
As for `CCOC(=O)c1c(/C=N\Nc2ccccc2)nc2ccccc2c1-c1ccccc1`, the growth inhibition in experiment [1] was 11.7%; in experiment [2], 0.6%; in experiment [3], -2.9%; in experiment [4], -6.5%; in experiment [5], -30.8%; in experiment [6], -7.4%.
